# Laboratory results published in PubChem BioAssay (Tox21).
# Records with an inconclusive call do not appear. A call without a number means that no potency is given here. Calls of active or inactive are those of the source. The call rests on the fitted dose curve; in most records, active means well fitted cell-killing curve with a large enough effect in the repeat runs; inconclusive means weak or mixed curves, or effect the other way; inactive means flat fitted curve, though single readings scatter.
# Assay: cAMP Responsive Elements (CRE) small molecule antagonists, cell-based qHTS assay: qHTS cell viability counter screen (AID 2060913); further: nearly all actives have a fitted effect of over 40% in size
# Conditions: CRE-bla HEK293T viability, CellTiter-Glo luminescence, 5 h; series mostly up to 92.4 µM
# In short: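 CRE-bla HEK293T cells were seeded in assay medium with 10% dialyzed FBS, incubated 18 hrs at 37 C, then exposed to compounds plus 0.25 uM final NKH477 for 3 hrs. Viability was read by CellTiter-Glo luminescence after 30 min, in the same wells.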
row,SMILES,Potency
1,Cc1ccc(OP(=O)(Oc2ccc(C)cc2)Oc2ccc(C)cc2)cc1,inactive
2,CCOP(=S)(OCC)SCSC(C)(C)C,inactive
3,CC(=O)/C=C/c1ccccc1,inactive
4,CC(C)CCCCCCCOC(=O)c1ccccc1C(=O)OCCCCCCCC(C)C,inactive
5,CN1C(=O)COc2c(C(=O)NC3CN4CCC3CC4)cc(Cl)cc21 (stereo not given),inactive
6,CC(C)CC(C)Nc1ccc(Nc2ccccc2)cc1 (stereo not given),inactive
7,CC(C)Nc1nc(Cl)nc(NC(C)C)n1,inactive
8,CCCCc1ccccc1,inactive
9,COc1cc(OC)nc(Sc2cccc(Cl)c2C(=O)O)n1,inactive
10,CC(C)COC(=O)c1ccccc1C(=O)OCC(C)C,inactive
11,C=CC(C)=O,inactive
12,O=C1CN=C(c2ccccc2)c2cc(Cl)ccc2N1CC1CC1,inactive
13,CCCN(CCC)c1c([N+](=O)[O-])cc(C(C)C)cc1[N+](=O)[O-],inactive
14,Nc1nc(N)nc(Cl)n1,inactive
15,COCC(=O)N(c1c(C)cccc1C)C(C)C(=O)OC (stereo not given),inactive
16,NC1=NC(=O)C(c2ccccc2)O1 (stereo not given),inactive
17,CCOP(=S)(OCC)OP(=S)(OCC)OCC,inactive
18,NCCc1cc(O)c(O)cc1O,inactive
19,Oc1ccc(Cc2ccc(O)cc2)cc1,inactive
20,N[C@@H]1C[C@H]1c1ccccc1,inactive
21,O=C(N/N=C/c1ccc([N+](=O)[O-])o1)c1cc([N+](=O)[O-])cc([N+](=O)[O-])c1O,inactive
22,Nc1ccc([N+](=O)[O-])cc1,inactive
23,BrCC(Br)c1ccccc1 (stereo not given),inactive
24,Cc1cc(Cl)ccc1O[C@H](C)C(=O)O,inactive
25,Cc1cc(Cl)ccc1O,inactive
